Bioassay records deposited in PubChem BioAssay by several laboratories.
Shown are actives, neighbours in structure and some others; about 27% of the full set was active somewhere.
EphB4 ephrin blk: antagonists of human EphB4-ephrin-B2 interaction; P54760; inhibition, % at 7 µM; EphB4 LBD / TNYL-RAW-Alexa532 peptide, fluorescence polarization; hit rate 0.15% among 97,000;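 active = inhibition above the screen-wide mean inhibition plus 3 SD, cut at about 15% in these data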
Target sequence (P54760 whole entry, looked up, the tested form may be a part): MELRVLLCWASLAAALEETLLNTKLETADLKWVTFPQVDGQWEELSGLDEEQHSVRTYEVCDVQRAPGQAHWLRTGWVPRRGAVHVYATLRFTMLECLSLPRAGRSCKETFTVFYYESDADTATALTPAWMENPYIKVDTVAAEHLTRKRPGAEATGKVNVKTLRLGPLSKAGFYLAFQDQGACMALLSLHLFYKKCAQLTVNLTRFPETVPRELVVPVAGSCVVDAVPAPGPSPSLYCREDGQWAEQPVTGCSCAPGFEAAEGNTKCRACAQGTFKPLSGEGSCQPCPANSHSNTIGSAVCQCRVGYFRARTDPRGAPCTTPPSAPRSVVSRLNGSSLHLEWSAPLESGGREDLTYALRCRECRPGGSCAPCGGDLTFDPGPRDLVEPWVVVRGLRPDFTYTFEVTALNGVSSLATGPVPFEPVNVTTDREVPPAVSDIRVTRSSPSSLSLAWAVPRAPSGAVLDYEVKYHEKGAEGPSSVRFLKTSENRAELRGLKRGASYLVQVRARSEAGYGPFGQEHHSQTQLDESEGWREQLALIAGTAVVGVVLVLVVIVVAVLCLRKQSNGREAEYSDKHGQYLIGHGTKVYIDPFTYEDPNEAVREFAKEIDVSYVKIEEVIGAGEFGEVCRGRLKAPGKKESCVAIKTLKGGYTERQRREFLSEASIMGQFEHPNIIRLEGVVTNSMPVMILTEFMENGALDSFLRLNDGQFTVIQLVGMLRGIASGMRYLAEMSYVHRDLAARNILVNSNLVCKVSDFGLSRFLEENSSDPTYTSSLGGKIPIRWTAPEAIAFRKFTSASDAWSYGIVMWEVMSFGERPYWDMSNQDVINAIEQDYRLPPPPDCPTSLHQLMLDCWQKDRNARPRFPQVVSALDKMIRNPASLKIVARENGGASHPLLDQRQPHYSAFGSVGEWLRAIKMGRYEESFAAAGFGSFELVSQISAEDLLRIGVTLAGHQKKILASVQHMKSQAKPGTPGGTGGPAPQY
CYP2C9 inh: blocks human cytochrome P450 2C9; P11712; CYP2C9 Supersomes, luciferin-H conversion, luminescence; inhibition, % at 5 µM; hit rate 20% among 96,000;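 active = blocking of liver enzyme CYP2C9 beyond about 50% at 5 µM, limit read from the data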
CYP2C9 activ: activators of human CYP2C9; P11712; recombinant CYP2C9, luciferin-H conversion, luminescence; hits give high values; factor 1 = untreated enzyme, 0 = blocked; activation factor at 5 µM; hit rate 1.4% among 96,000; AID 1024;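 active = activation factor of 2 or more for CYP2C9 at a 5 µM dose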
CYP2C19 activ: cytochrome P450 2C19 (human) activation; P33261; recombinant CYP2C19, luciferin-H EGE luminescence; hits give high values; 0 = fully inhibited enzyme, 1 = untreated enzyme; activation factor at 5 µM; 96,000 tested, under 10 active; AID 1025;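 active = activation factor of at least 2 at 5 µM in the primary screen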
CYP2C19 inh: human CYP2C19 inhibition | CYP2C19 Supersomes, luciferin-H EGE luminescence, 30 min | inhibition, % at 5 µM | hit rate 21% among 96,000 | AID 778;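 active = CYP2C19 inhibition above a set limit at 5 µM in the primary screen, cut at about 50% in these data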
Hits are given with their value; n = inactive; x = no result given.

SMILES | EphB4 ephrin blk | CYP2C9 inh | CYP2C9 activ | CYP2C19 activ | CYP2C19 inh
CCCCCCN1CC(O)=C(c2nc3ccccc3[nH]2)C1=N | x | 89.9 | n | n | 58.8
Cc1cc(N2C(=O)C(=O)/C(=C(/O)c3ccc(F)cc3)C2c2ccc(Cl)cc2)no1 (stereo not drawn) | n | 57 | n | n | n
CCC(=O)N1c2ccccc2[C@@H](N(C(C)=O)c2ccccc2)C[C@H]1C | n | n | n | n | n
Cc1cccc(N2CCN(C(=O)c3ccncc3)CC2)c1C | n | 86.0 | n | n | 99.9
CCOC(=O)c1cc(NC(=O)c2cnccn2)cc(C(=O)OCC)c1 | n | n | n | n | n
Cc1ccc(CSCCNC(=O)CSCc2ccc([N+](=O)[O-])cc2)cc1 | n | 75 | n | n | 58
CC(=O)Oc1c(S(=O)(=O)c2ccccc2)c(C)nn1C(C)(C)C | n | n | n | n | 86
Cc1nc2c(C(=O)NCCc3ccccc3)c[nH]n2c(=O)c1Cl | n | 63.7 | n | n | n
COc1cc(CNCCSc2nnnn2C)cc(OC)c1OC | n | n | n | n | 56.7
CC(C)OC(=O)CSc1nnc(-c2ccc(Cl)cc2)n1N | n | n | n | n | n
CCCCn1c(SCC(=O)N2CC(=O)Nc3ccccc32)nnc1-c1ccoc1C | n | n | n | n | n
O=C(CN(c1ccc(F)cc1)S(=O)(=O)c1ccc2c(c1)OCCO2)Nc1ccccc1 | n | 64.9 | n | n | n
N=c1n(CC(=O)O)c2ccccc2n1Cc1ccccc1Cl | n | n | n | n | n
Cn1c(SCc2ccc(F)cc2)nnc1-c1cccs1 | n | n | n | n | n
C/C(=N\NC(=O)C1CC1c1ccccc1)c1cccs1 (stereo not drawn) | n | 51 | n | n | 88
Cc1cccc(N2CCN(C(=O)c3ccc(NS(=O)(=O)c4c(C)noc4C)cc3)CC2)c1C | n | 95.9 | n | n | n
CN(C)c1ccc(-c2nc3ccccc3n2C)cc1 | n | n | n | n | 56.0
Cc1nc2ccccn2c1/C(O)=C1\C(=O)C(=O)N(CCCN(C)C)C1c1ccc(F)cc1 (stereo not drawn) | n | x | x | x | x
O=S(=O)(Nc1ccc2c(c1)OCCO2)c1ccc(F)cc1 | n | 69 | n | n | 88
O=S(=O)(Nc1ccn(-c2ccccc2)n1)c1ccc(Br)cc1 | n | 98.9 | n | n | 72.0
CC(C)NC1=C(Cl)C(=O)c2ccccc2C1=O | n | n | n | n | 90
CN1C2=C(C#N)C(c3ccccc3)(C(F)(F)F)NC(=O)N2c2ccccc21 (stereo not drawn) | n | n | n | n | n
CSCCC1NC2(C(=O)Nc3c(C)cc(Cl)cc32)[C@@H]2C(=O)N(C3CCCC3)C(=O)[C@H]12 (stereo partly drawn) | n | 60 | n | n | n
CCC(Sc1nc(C)cc(C)n1)C(=O)Nc1ccc(Cl)cn1 (stereo not drawn) | n | x | x | x | x
COCCN(CCOC)c1ncc(Cl)c(C(=O)c2c(C)cc3ccccn23)n1 | n | n | n | n | 90
SMILES | EphB4 ephrin blk | CYP2C9 inh | CYP2C9 activ | CYP2C19 activ | CYP2C19 inh
CCOC(=O)N1CCN(C(=O)C2CCCCC2)CC1 | n | n | n | n | n
Cc1ccc(N2C(=O)c3n[nH]c(C)c3C2c2ccco2)cc1 (stereo not drawn) | n | n | n | n | n
Cc1ccc(Cl)cc1N1CCN(Cc2nc3c(c(=O)[nH]c(=O)n3C)n2Cc2ccccc2F)CC1 | x | n | n | n | n
Cn1c(=O)c2c(nc(CN3CCN(Cc4ccccc4)CC3)n2Cc2ccc(Cl)cc2)n(C)c1=O | n | 51 | n | n | n
COc1cccc(-c2ccc(=O)n(CC(=O)NCCN3CCOCC3)n2)c1 | n | x | x | x | x
O=C(NCc1ccco1)c1cnn2c1NC(c1ccc(Br)cc1)CC2C(F)(F)F (stereo not drawn) | n | 87.0 | n | n | 66.4
Nc1nc(-c2ccc3ccccc3c2)c(C2(O)C(=O)Nc3c(Br)cc(F)cc32)s1 (stereo not drawn) | n | n | n | n | 92
CC12CCC(C(=O)N3CCc4ccccc43)(CC1=O)C2(C)C (stereo not drawn) | n | 58 | n | n | n
Cc1ccccc1NC(=O)CCSc1nnnn1-c1ccccc1 | n | x | x | x | x
O=C1CCCc2nc(NCc3ccco3)ncc21 | n | n | n | n | n
COc1ccccc1CN(C(=O)Cc1cccs1)C(C(=O)NC1CCCC1)c1ccncc1 (stereo not drawn) | n | n | n | n | 76.9
CCCCn1c(CN(Cc2ccccc2)Cc2ccccc2)nc2c1c(=O)n(C)c(=O)n2C | n | x | x | x | x
